An excerpt weighted towards active compounds, which were near 19% of everything screened.
Shiga inhibitor – Shiga toxin inhibition | hit rate 9.2% among 290,000 | Vero cells, Shiga toxin protein synthesis inhibition reporter | inhibition, % at 38.7 µM | AID 2315; in the data active means inhibition mostly above about 28%, no sharp cut-off; inactive means mostly below about 43%; further: 0% is about no effect
LASV entry inh – Lassa virus entry inhibition; hit rate 1.2% among 300,000; Lassa virus pseudotype entry inhibition, cell reporter; AID 540256; Potency, µM (top dose mostly 37.9 µM), for inactives: at the top dose activity change, negative = inhibition, most hits filed as inhibitors; calls by dose curve; tested in HEK293 cells; further: potency means the concentration at half of the fitted maximal effect; on the % scale 0 is the no-effect control and ±100 the full control effect; nearly all actives have a fitted effect of over 50% in size
Marburg entry inh – Marburg virus entry inhibition; Marburg virus pseudotyped entry inhibition, cell reporter; Potency, µM (series often up to 37.8 µM), without a hit: top-dose activity change, negative = inhibition, actives largely listed as inhibitors; hit rate 1.8% among 300,000; calls by dose curve; tested in HEK293 cells; further: potency means the concentration at half of the fitted maximal effect; on the % scale 0 is the no-effect control and ±100 the full control effect
Cycloheximide cs – counter-screen for Shiga toxin inhibitors: cycloheximide protein synthesis inhibition | max response, % | hit rate 12% among 300,000 | cell reporter, cycloheximide protein synthesis inhibition counterscreen | AID 2314; in the data active means max response mostly above about 13%, no sharp cut-off; inactive means mostly below about 14%; further: read at 38.3 µM for the half of the compounds with a filed dose; 0% is about no effect
Pf growth 48h – P. falciparum growth inhibition at 48 hours (one generation); P. falciparum luciferase growth in erythrocytes, 48 h; hit rate 5.9% among 310,000; Potency, µM (titrated, usually from 28.7 µM), inactives show at the highest dose activity change, negative = inhibition, actives largely listed as inhibitors; AID 504832; further: potency means the concentration at half of the fitted maximal effect; on the % scale 0 is the no-effect control and ±100 the full control effect
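First compound was added to culture medium, then infected red cells at 0.1% parasitemia and 2% hematocrit (final). After incubation at 37 C under 5% CO2, luciferase detection reagent was dispensed and light output recorded.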
Pf growth 96h – P. falciparum growth inhibition at 96 hours; P. falciparum luciferase reporter growth, 96 h; Potency, µM (highest dose often 28.7 µM), for inactives: top-dose activity change, negative = inhibition, most hits filed as inhibitors; hit rate 6.9% among 320,000; AID 504834; further: potency means the concentration at half of the fitted maximal effect; on the % scale 0 is the no-effect control and ±100 the full control effect
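Erythrocytes infected with luciferase-expressing P. falciparum were dispensed at 2% hematocrit and 0.05% parasitemia (final), then incubated with compounds 96 hours at 37 C in 5% CO2. Luminescence after detection reagent addition reported growth.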
The depositor's hits bear a star; ? = inconclusive; . = no result given; [ ] = another dose, or the depositor's remark. Unless noted, the call rests on the fitted dose curve; in most records, active means well fitted inhibition curve with a large enough effect; inconclusive means small, poorly fitted or top-dose-only effect, or another doubt; inactive means no such curve, though single readings can be large or run the other way.

SMILES	Shiga inhibitor	LASV entry inh	Marburg entry inh	Cycloheximide cs	Pf growth 48h	Pf growth 96h
Cc1ccc(C(=O)O/N=C(\N)c2ccccn2)cc1C	-12	?	0.71µM*	-4	-92%	105%
N#CCSCC(=O)Nc1ccccc1	28	1%	15%[46.1 µM]	20*	26%	151%
O=C(CSc1ccc(Cl)cc1)Nc1ccccc1N1CCN(C(=O)c2ccc(Cl)cc2)CC1	-11	?	?	-5	4.1µM*	?
C/C(=N\NC(=O)C1CC1c1ccccc1)c1cccc([N+](=O)[O-])c1 (configuration not stated)	5	?	-3%	-3	-3%	8.3µM*
COc1ccc(-c2csc(COC(=O)C(C)(C)C)n2)cc1	75*	15%	-1%	30*	104%	112%
Cc1ccc(C2(C)NC(=O)N(CC(=O)Nc3cc(S(=O)(=O)N4CCCCC4)ccc3OC(C)C)C2=O)cc1 (configuration not stated)	.	-22%[46.1 µM]	?	.	?	?
COc1ccc(OC)c(/C=C/C(=O)N2CCN(S(=O)(=O)c3ccc(C)cc3C)CC2)c1	.	?	?	.	12µM*	13µM*
Cc1sc(N/N=C/c2cccnc2)nc1-c1ccccc1	48*	2.9µM*	?	25*	9.3µM*	?
Cc1cc(SCC(=O)c2cccc([N+](=O)[O-])c2)nc(=O)[nH]1	80*	.	.	35*	32%	-20%
CCOc1ccc(CCNC(=O)CCn2cccc2)cc1OCC	-5	3%	0%	-3	?	1.7µM*
Cc1cc(C)cc(-n2c(C)cc(C(=S)N3CCOCC3)c2C)c1	9	?	-19%	2	12µM*	42%
CCOc1cc(S(=O)(=O)N2CCC(Cc3ccccc3)CC2)c(OCC)cc1-n1cnnn1	-14	-30%	?	3	13µM*	?
CCOC(=O)c1c(NC(=O)Cn2nnc(-c3ccccc3Cl)n2)sc(C)c1C	-17	2%	0%[46.1 µM]	11	101%	?
CCS(=O)(=O)Nc1c(C(=O)O)[nH]c2ccccc12	1	3%	6%	-2	-5%	12µM*
O=C(Nc1nc2nccc(-c3ccccc3)n2n1)c1ccc(F)cc1	-9	-2%	24%	1	23%	2%
CC(C)N(Cc1nccn1C)C(=O)c1cc(COc2cccc(C(F)(F)F)c2)on1	-4	.	.	-6	10%	-14%
O=C(Nc1nc(-c2ccc(Cl)cc2Cl)cs1)c1ccc(OCC2CCCO2)cc1 (configuration not stated)	-2	?	?	-3	-21%	?
Cc1c2cnn(CC(=O)N3CCN(c4ccccc4)CC3)c(=O)c2c(C)n1Cc1ccccc1Cl	.	15%[46.1 µM]	-1%[46.1 µM]	.	.	.
O=C(NCc1ccc2c(c1)OCO2)Oc1ccccc1	-12	.	.	-3	.	?
Cc1ccc2nc(/C(C#N)=C/c3ccc(O)c(O)c3)[nH]c2c1	92*	?	?	60*	?	-2%
COc1ccccc1/C=C/C(=O)Nc1ccc(N2CCOCC2)cc1	25	-18%	-5%[46.1 µM]	4	4%	-11%
O=C1CC(c2ccccc2)Cc2nc(N3CCc4ccccc4C3)ncc21 (configuration not stated)	-2	15µM*	15%	13	20%	?
COc1ccc(S(=O)(=O)N(C)CC(=O)Nc2ccccc2SC)cc1Cl	-4	-11%	-2%[46.1 µM]	2	-30%	14%
Cc1ccc(/C=N/NC(=O)c2ccc(-n3cccc3)cc2)o1	-2	11%[46.1 µM]	5%[46.1 µM]	9	-8%	?
Cc1cccc(Cn2cc(/C=C/[N+](=O)[O-])c3ccccc32)c1	-15	?	?	-1	3.7µM*	-3%
SMILES	Shiga inhibitor	LASV entry inh	Marburg entry inh	Cycloheximide cs	Pf growth 48h	Pf growth 96h
Cc1ccc(CCNC(=O)C2CC(c3cccc(F)c3)=NO2)cc1 (configuration not stated)	27	.	.	4	69%	?
COC(=O)Cc1n[nH]c(=S)[nH]c1=O	-11	3%	0%	-2	15%	119%
CCc1csc(CCNC(=O)C2CCC(=O)N(CCc3cccc(F)c3)C2)n1 (configuration not stated)	-7	?	8%	6	4%	1%
COCC(=O)Nc1cc(OC)ccc1OC	-9	-1%	?	-1	-3%	.
CC1(C)NC(=O)N(CCSc2ccc(Cl)cc2)C1=O	15	6%	3%	-3	.	?
COc1ccc(C(=O)C2CCCN(C(=O)CCC3=NNC(=O)CC3)C2)c(C)c1 (configuration not stated)	17	3%	4%[46.1 µM]	-4	0%	10µM*

Source: PubChem
